Data on 40 compounds can be found in PubChem BioAssay (NCI).

Values joined by “and” are separate entries in the source; they are usually repeats but may differ in a detail not shown here. Identical values can stand only once. The panel holds about 83,000 compounds, 20% with a hit somewhere; the sample as a whole holds those more often.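 For each line, cells grew in 96-well plates with the test compound present at a single concentration for 48 hours.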 Active and inactive are the calls of the source. Where a SMILES comes first, the peptide text is derived from it.

The test system of the assay is SK-MEL-5 melanoma. Put plainly: NCI-60 one-dose screen, 48 h (100 = growth as untreated, 0 = no growth, -100 = all killed). As to conditions: 10 µM unless noted. The method, then: Growth inhibition of the SK-MEL-5 human tumor cell line is measured as a screen for anti-cancer activity. Cells are grown in 96 well plates and exposed to the test compound for 48 hours. Compounds are tested at a single concentration, which is 10^-5 M for most compounds. The reported endpoint is percent growth (GI% or GIPRCNT), where numbers from 0 - 100% represent growth inhibition, and numbers from -100% - 0 represent cell death. For example, a value of 40 represents 60% growth inhibition. A value of 0 means no net growth occurred over the course of the experiment. A value of -40 indicates 40% of cells at the beginning of the experiment died by the end of the experiment. A value of -100 means all cells are dead at the end of the experiment.
NCI-60 Human Tumor Cell Lines Screen was performed using the standard one-dose NCI protocol, which is described in more detail at https://dtp.cancer.gov/discovery_development/nci-60/default.htm.
Compounds with GIPRCNT values below 10 were considered active. Activity score was based on GIPRCNT using the following formula: […]
Score is 0 for GIPRCNT values of 100 or above, 50 for GIPRCNT values of 0, and 100 for GIPRCNT values of -100.
Regarding `O=[N+]([O-])c1cccc(SSc2cccc([N+](=O)[O-])c2)c1`, the growth is 99.4% (inactive).
`NC(Cc1c[nH]c2ccccc12)C(=O)O` (stereo not given): the growth was 124% (inactive) and 101% (inactive).
Consider `CCCCCCCCCCCCCCCc1ccc(N)c(OC2OC(CO)C(O)C(O)C2O)c1` (stereo not given), for which the growth is 111% (inactive).
As for `N#CC(C#N)N=Nc1ccc(Cl)cc1`, the figure is 79.6% (inactive); as for `Cn1cnc([N+](=O)[O-])c1Sc1ncn[nH]1`, 104% (inactive).
As for `c1ccc(CNCCNCc2ccccc2)cc1`, the figure is 107% (inactive).
As for `CCc1cc(C)cc(O)c1`, the figure is 105% (inactive).
For `CC(=O)Nc1ccc(S(N)(=O)=O)cc1`, the growth is 93.2% (inactive) and 101% (inactive).
As to `CC[C@H](CC[C@@H](C)[C@H]1CC[C@H]2[C@@H]3CC=C4C[C@@H](O)CC[C@]4(C)[C@H]3CC[C@]12C)C(C)C`, the growth was 95.2% (inactive) and 105% (inactive).
As for `O=CN1CCCCC1`, the figure is 100% (inactive); as for `CC1(C)COC(=S)N1`, 112% (inactive); as for `CN1CNC(=O)NC1`, 113% (inactive) and 95.9% (inactive).
As for `O=C(Cc1ccccc1)c1ccc(O)c(Cl)c1`, the figure is 27.5% (inactive); as for `O=c1[nH]cnc2c1ncn2C1OC(CO)C(O)C1O` (stereo not given), 106% (inactive) and 109% (inactive) and 107% (inactive); as for `O=C(/C=C/c1ccccc1)c1ccccc1`, 84.4% (inactive).
As for `COc1ccc2cc1Oc1ccc(cc1)C[C@H]1c3cc(c(OC)cc3CCN1C)Oc1c(OC)c(OC)cc3c1[C@H](C2)N(C)CC3`, the figure is 21.1% (inactive).
Turning to `COc1ccc(Nc2ccc3ccccc3c2)cc1`, the growth is 73.8% (inactive).
As for `Cl`, the figure is 105% (inactive).
With `NC(=O)NCCCC(N)C(=O)O` (stereo not given), the growth was 113% (inactive).
To `CC1CCC2(OC1)OC1CC3C4CC=C5CC(O)CCC5(C)C4CCC3(C)C1C2C` (stereo not given) belongs 105% (inactive); to `c1ccc(-c2nc3ccccc3s2)cc1`, 89.8% (inactive); to `CC1CCC(C(C)C)C(NNC(N)=O)C1` (stereo not given), 102% (inactive).
As for `Nc1ccc2c(O)cc(S(=O)(=O)O)cc2c1`, the figure is 96.6% (inactive) and 104% (inactive).
As for `CC(C)C(C)(C)c1ccc(O)cc1`, the figure is 99.9% (inactive); as for `OC1COC(OCc2ccccc2)C(O)C1O` (stereo not given), 101% (inactive).
For `OCC1OC(O)C(O)C(O)C1O` (stereo not given), the growth is 110% (inactive).
As for `O=c1n(CC2CO2)c(=O)n(CC2CO2)c(=O)n1CC1CO1` (stereo not given), the figure is 86.7% (inactive); as for `c1ccc2c(c1)OC1OC2Oc2ccccc21`, 103% (inactive).
To `NC(Cc1ccccc1)C(=O)NC(Cc1ccccc1)C(=O)O` (stereo not drawn) (H-Phe-Phe-OH; configuration not given here) belongs 100% (inactive) and 94.8% (inactive).
To `O=C1OC(C(O)C(O)CO)C(O)=C1O` (stereo not given) belongs 97.2% (inactive) and 106% (inactive).
Take `C#CCOC(=O)Nc1ccccc1`: the growth was 103% (inactive).
As for `Cc1ccc(=O)[nH]n1`, the growth was 101% (inactive) and 105% (inactive).
As for `O=C1CSC2=NCCN12`, the figure is 88.9% (inactive) and 86.1% (inactive); as for `O=C1c2c(O)ccc(O)c2C(=O)c2c(NCCNCCO)ccc(NCCNCCO)c21`, -100% (active); as for `N#CC(C#N)N=Nc1cc(Cl)ccc1Cl`, 106% (inactive).
To `CCCCNc1ccc(Nc2ccccc2)cc1` belongs 67.3% (inactive); to `Cc1ccc(S(=O)(=O)c2ccccc2)cc1`, 23.7% (inactive).
To `NC1CCC(C(=O)O)CC1` (stereo not given) belongs 102% (inactive) and 103% (inactive); to `CCCCCCCCCCCCCCCCC(C(=O)O)C(O)(CC(=O)O)C(=O)O` (stereo not given), 107% (inactive); to `O=C(O)/C=C\C(=O)Nc1cccc2ccccc12`, 95.3% (inactive) and 108% (inactive).
